Hit rate of the full screen: of about 5,500 compounds, about 2,000 (36%) were called active. Inconclusive results (about 18%) are left out. Rule as the data show it: active = normalized growth mostly below about 0.91 (no sharp cut-off); inconclusive = no clear call, values can overlap the other calls; inactive = mostly above about 0.92. The list shows a part of the results.
Test: chemical genetic growth profiling, strain panel (AID 1159580);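 also: tested at 20 µM; growth read once vehicle control cultures reached saturation at 30 °C; 1 = growth at the plate median or of vehicle wells; lower values mean less growth of the strain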
Conditions: S. cerevisiae deletion strains, growth OD
[1] = locus YGR078C, strain PAC10, active compounds read low
[2] = locus YNL322C, strain KRE1, active compounds read low
[3] = locus YPL241C, strain CIN2, active compounds read low
[4] = locus YDL101C, strain DUN1, active compounds read low
[5] = locus YHR030C, strain SLT2, active compounds read low

Measured: normalized growth

CCCCS(=N)(=O)CC[C@H](N)C(=O)O (some centres undefined)
inactive: locus YAL040C, strain CLN3, active compounds read low 0.986 | locus YDR363W, strain ESC2, active compounds read low 0.99 | locus YER002W, strain NOP16, active compounds read low 1.01 | [1] 0.995 | locus YNL175C, strain NOP13, active compounds read low 0.984 | locus YNL197C, strain WHI3, active compounds read low 0.991 | locus YNL224C, strain SQS1, active compounds read low 0.983 | [2] 0.994 | locus YOR083W, strain WHI5 (second series), active compounds read low 0.977 | [3] 1

COc1ccc2c(c1)CCc1sc(NC(=O)c3ccco3)nc1-2
inactive: locus YAR019C, strain CDC15, active compounds read low 0.957 | locus YBL105C, strain PKC1, active compounds read low 0.961 | locus YBR135W, strain CKS1, active compounds read low 0.953 | locus YBR136W, strain MEC1, active compounds read low 0.969 | locus YBR160W, strain CDC28, active compounds read low 0.965 | locus YDL017W, strain CDC7, active compounds read low 0.971 | locus YDL028C, strain MPS1, active compounds read low 0.971 | [4] 0.993 | locus YDL108W, strain KIN28, active compounds read low 0.947 | locus YDL132W, strain cdc53, active compounds read low 0.97 | locus YDL214C, strain PRR2, active compounds read low 0.901 | locus YDR052C, strain DBF4, active compounds read low 0.969 | locus YDR054C, strain cdc34, active compounds read low 0.955 | locus YDR226W, strain ADK1, active compounds read low 0.957 | locus YDR477W, strain SNF1, active compounds read low 0.889 | locus YER123W, strain YCK3, active compounds read low 0.858 | locus YER133W, strain GLC7, active compounds read low 0.872 | locus YFL009W, strain cdc4, active compounds read low 0.963 | locus YFL029C, strain CAK1, active compounds read low 0.959 | locus YFR003C, strain YPI1, active compounds read low 0.964 | locus YFR019W, strain FAB1, active compounds read low 0.996 | locus YFR028C, strain CDC14, active compounds read low 0.95 | locus YGR040W, strain KSS1, active compounds read low 0.872 | locus YGR052W, strain FMP48, active compounds read low 0.94 | locus YGR092W, strain DBF2, active compounds read low 0.803 | locus YHR079C, strain IRE1, active compounds read low 0.952 | locus YHR082C, strain KSP1, active compounds read low 0.918 | locus YHR205W, strain SCH9, active compounds read low 0.921 | locus YIL147C, strain SLN1, active compounds read low 0.957 | locus YJL095W, strain BCK1, active compounds read low 0.895 | locus YJL128C, strain PBS2, active compounds read low 0.934 | locus YJL157C, strain FAR1, active compounds read low 0.889 | locus YJR016C, strain ILV3, active compounds read low 0.961 | locus YJR066W, strain TOR1 (second series), active compounds read low 0.872 | locus YJR066W, strain TOR1, active compounds read low 0.924 | locus YKL048C, strain ELM1, active compounds read low 0.959 | locus YKL067W, strain YNK1, active compounds read low 0.92 | locus YKL101W, strain HSL1, active compounds read low 0.941 | locus YKL193C, strain SDS22, active compounds read low 0.95 | locus YKL203C, strain TOR2, active compounds read low 0.951 | locus YLR133W, strain CKI1, active compounds read low 0.93 | locus YLR403W, strain SFP1, active compounds read low 0.915 | locus YML070W, strain DAK1, active compounds read low 0.88 | locus YMR001C, strain CDC5, active compounds read low 0.946 | locus YMR205C, strain PFK2 (second series), active compounds read low 0.927 | locus YMR277W, strain FCP1, active compounds read low 0.954 | locus YNL006W, strain LST8, active compounds read low 0.967 | locus YNL020C, strain ARK1, active compounds read low 0.928 | locus YNL161W, strain CBK1, active compounds read low 0.96 | locus YNL183C, strain NPR1, active compounds read low 0.938 | locus YNL207W, strain RIO2, active compounds read low 0.96 | locus YNL222W, strain SSU72, active compounds read low 0.957 | locus YNL307C, strain MCK1 (second series), active compounds read low 0.94 | locus YOL078W, strain AVO1, active compounds read low 0.961 | locus YOL136C, strain PFK27, active compounds read low 0.882 | locus YOR061W, strain CKA2, active compounds read low 0.887 | locus YOR119C, strain RIO1, active compounds read low 0.865 | locus YOR231W, strain MKK1, active compounds read low 0.932 | locus YOR329C, strain SCD5, active compounds read low 0.969 | locus YPL031C, strain PHO85, active compounds read low 0.828 | locus YPL153C, strain RAD53, active compounds read low 0.845 | locus YPL204W, strain HRR25, active compounds read low 0.896 | locus YPL209C, strain IPL1, active compounds read low 0.968 | locus YPL256C, strain CLN2, active compounds read low 0.918 | locus YPR025C, strain CCL1, active compounds read low 0.953 | locus YPR106W, strain ISR1, active compounds read low 0.969 | locus YPR111W, strain DBF20, active compounds read low 0.967 | strain NNK1, active compounds read low 0.973 | strain TSCII, active compounds read low 0.959
active: [5] 0.757 | locus YLR113W, strain HOG1, active compounds read low 0.823

COc1ccc(C(=O)c2sc(Nc3ccccc3)nc2-c2ccccc2)cc1
inactive: locus YAL013W, strain DEP1, active compounds read low 0.999 | locus YBR229C, strain ROT2, active compounds read low 0.979 | locus YCL061C, strain MRC1, active compounds read low 1 | [4] 1 | locus YDR150W, strain NUM1, active compounds read low 1.01 | locus YEL061C, strain CIN8, active compounds read low 0.96 | [1] 0.994 | [5] 0.907 | locus YHR087W, strain rtc3, active compounds read low 0.958 | locus YJR043C, strain POL32, active compounds read low 0.988 | locus YJR075W, strain HOC1, active compounds read low 0.975 | locus YKL190W, strain CNB1, active compounds read low 0.997 | locus YLR039C, strain RIC1, active compounds read low 0.825 | locus YLR058C, strain SHM2 (second series), active compounds read low 1.02 | locus YLR085C, strain ARP6, active compounds read low 0.853 | locus YLR262C, strain YPT6, active compounds read low 0.993 | locus YML094W, strain GIM5, active compounds read low 0.927 | locus YMR219W, strain ESC1, active compounds read low 0.976 | locus YMR263W, strain SAP30, active compounds read low 0.971 | locus YMR307W, strain GAS1, active compounds read low 0.925 | locus YNL153C, strain GIM3, active compounds read low 1.03 | locus YNL298W, strain CLA4 (second series), active compounds read low 0.953 | [2] 0.989 | locus YNR030W, strain Alg12, active compounds read low 0.913 | locus YOL006C, strain TOP1, active compounds read low 0.893 | locus YPL055C, strain LGE1, active compounds read low 0.916 | [3] 0.898 | locus YPR135W, strain CTF4, active compounds read low 0.857

From PubChem BioAssay AID1159580 (chemical genetic matrix, 2015)
